SMARCA2 activ – SMARCA2 (BRM) function activators, primary screen, cell-based, luminescence, high throughput. MG213 cells, MMTV-luciferase reporter, dexamethasone, overnight. activation, % at 9.1 µM. 370,000 compounds, 1% hits; in the data active = activation above about 7.8%;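 also: 0% = vehicle wells and 100% = reference activator wells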
Jurkat NFkB inh – inhibitors of induced NF-kB luciferase reporter, primary screen, TCR NF-kB activation inhibitor project, cell-based, luminescence, uHTS; Jurkat, PMA/ionomycin-induced NF-kB luciferase reporter; inhibition, % at 4 µM; 330,000 compounds, 0.53% hits; AID 435003, 2010; in the data active = inhibition above about 50%
Gli-Sufu antag – Gli-Sufu pathway antagonists, primary screen, luciferase luminescence, Sufu-KO-LIGHT cells, uHTS; 340,000 compounds, 0.74% hits; inhibition, % at 5 µM; Sufu-KO-LIGHT fibroblasts, Gli luciferase reporter luminescence; AID 588413, 2011;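 active = inhibition above about 55%, limit read from the data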;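 also: 0% = DMSO-treated cells and 100% = wells with medium but no cells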
697 NFkB inh – inhibitors of PMA/ionomycin-induced NF-kB reporter, 697 cells, primary screen, B-cell NF-kB inhibitor project, cell-based, luminescence, uHTS; 697 B-cell NF-kB luciferase reporter, 16 h; inhibition, % at 4 µM; 330,000 compounds, 0.33% hits; in the data active = inhibition above about 35%
esBAF inh – Bmi1 luciferase reporter increase in mESCs, primary screen, esBAF inhibitor project, mouse ES cells, Bmi1 luciferase knock-in, single point. 24 h; 100% = twice the neutral-well signal. reporter increase, % at 12.5 µM. 350,000 compounds, 2% hits; in the data active = activation above about 40%; inconclusive = no clear call, values can overlap the other calls;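 also: 0% = median of the plate's neutral control wells and 100% = double that signal; a rise in the Bmi1 reporter signal indicates esBAF inhibition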
Numbers without * were called inactive; ? = inconclusive; / = not tested or not shown. Hits are enriched below; roughly 3.3% of the tested compounds scored in any of these assays.

SMILES	SMARCA2 activ	Jurkat NFkB inh	Gli-Sufu antag	697 NFkB inh	esBAF inh
Cc1ccc(/C=C/C(=O)N2CCc3ccccc3C2)cc1	5	-45	-13	-40	48*
COc1ccc2oc(=N)c(C(=O)Nc3ccc(C)cc3)cc2c1	0	-22	-29	-31	43*
COc1ccc(Cc2c(-c3ccc(C)cc3)nc3ccc(Cl)cn23)c(C)c1	0	/	/	/	65*
O=C(CSc1ncccn1)N/N=C/c1ccc2c(c1)OCO2	1	-42	-45	-70	41*
CCCN(C)C[C@H]1Oc2ncc(-c3cccc(C#N)c3)cc2C(=O)N([C@@H](C)CO)C[C@@H]1C	/	/	/	/	1
CCOc1ccc2nc(NC(=O)Nc3ccccc3)sc2c1	2	-123	-95	-172	/
CCOC(=O)c1c(C)c(C(=O)Nc2ccc(N(C)C)cc2)c(C)n1CC	2	/	-16	/	47*
O=C(O)c1cccc(N/N=C/c2sc(N3CCOCC3)nc2-c2ccccc2)c1	5	7	-85	-41	48*
COc1ccc(OCCCSc2ncccn2)cc1	6	-87	-93	-84	57*
COc1ccc(OC)c2[nH]c(C(=O)N/N=C/c3ccccc3O)cc12	-4	36	59*	-16	-58
C=CCOc1ccc(CN(C)CC(=O)Nc2ccc3c(c2)CCC3)cc1	-2	13	22	12	/
COc1cccc(NC(=O)N2CCc3ccccc3C2)c1	1	-56	-53	-39	50*
Cc1ccc(NC(=O)c2ccc3nc[nH]c3c2)c(O)c1	2	-16	-7	-37	51*
CC(C)(C)C(=O)OCc1nc(-c2ccc(Cl)cc2)cs1	7	-71	-16	-52	65*
Brc1ccc(-c2cnc(-c3cccs3)o2)cc1	4	-66	-53	-86	67*
CO[C@H]1CN(C)C(=O)c2ccc(NS(=O)(=O)c3ccc(Cl)cc3)cc2OC[C@@H](C)N(C(=O)NC(C)C)C[C@H]1C	/	/	/	/	0
COc1ccc(NC(=O)c2ccc3c(c2)OCO3)cc1Cl	3	-120	-118	-135	/
CC(C)NC(=O)N(C)C[C@@H]1Oc2ccc(NC(=O)c3ccncc3)cc2C(=O)N([C@@H](C)CO)C[C@H]1C	/	/	/	/	3
Oc1cccc(N2CCN(c3cccc(O)c3)CC2)c1	7.8*	/	/	/	/
COc1cccc(-n2cnc3sc(-c4ccccc4)cc3c2=O)c1	0	-116	-81	-124	47*
O=C(Nc1ccccc1Br)c1cc(=O)c2ccccc2o1	8	-72	-48	-4	49*
CO[C@@H]1CC[C@@H]2CCOc3c(C#N)cccc3C(=O)N(C)C[C@@H](c3ccccc3)CC(=O)N(C)C[C@H]1O2	/	/	/	/	0
O=C(C[C@@H]1C[C@@H]2c3cc(NC(=O)c4ccc5c(c4)OCO5)ccc3O[C@@H]2[C@H](CO)O1)NCc1ccccn1	/	/	/	/	5
CO[C@H]1CN(C)C(=O)c2ccc(NC(=O)C3CC3)cc2OC[C@@H](C)N(Cc2nccs2)C[C@H]1C	/	/	/	/	-10
CCCC(=O)N1CCCC(C(=O)c2cccc(OC(C)C)c2)C1 (stereo not given)	3	/	-33	/	54*
SMILES	SMARCA2 activ	Jurkat NFkB inh	Gli-Sufu antag	697 NFkB inh	esBAF inh
ON=C1c2ccccc2-c2ccccc21	-1	-2	-24	-10	6
CC(=O)N1C[C@H]2[C@@H](c3ccccc31)[C@@H](CO)N2C(=O)CC1CC1	/	/	/	/	-1
COC(=O)C[C@H]1CC[C@@H]2[C@@H](COc3ccc(NS(=O)(=O)c4ccc(C)cc4)cc3C(=O)N2C)O1	/	/	/	/	-1
COc1cc(NC(=O)c2onc(C)c2Cl)c(OC)cc1Cl	7.9*	10	-9	23	-3
Nc1c(C(=O)Nc2ccccc2)sc2nc(-c3cccnc3)ccc12	-1	-28	/	-22	/
C[C@H](CO)N1C[C@H](C)[C@H](CN(C)C(=O)Nc2ccccc2)Oc2c(NC(=O)c3ccc(-c4nccs4)cc3)cccc2C1=O	/	/	/	/	1
CCC(C)C(=O)N1CCCC(c2nc(-c3cccs3)no2)C1 (stereo not given)	6	-48	-61	-47	53*
CNC(=O)C[C@H]1CC[C@@H]2[C@H](COC[C@@H](O)CN2Cc2ccncc2)O1	/	/	/	/	-3
Cc1csc(NC(=O)Cc2c[nH]c3ccccc23)n1	3	-50	-57	-42	61*
Cc1ccc(OC(=O)COc2ccccc2)c(-n2nc3ccccc3n2)c1	2	-88	-29	-61	/
Fc1ccc(-c2nc3nc4ccccc4nc3n2Cc2ccco2)cc1	0	-94	-3	-206	64*
Cc1ccc(S(=O)(=O)Nc2ccc(N3CCN(C)CC3)nc2)cc1	2	18	4	16	3
Cc1noc(C)c1NC(=O)N(C)C[C@@H]1Oc2ccc(NS(C)(=O)=O)cc2CC(=O)N([C@@H](C)CO)C[C@@H]1C	/	/	/	/	4
CC(=O)Nc1ccc(Nc2ncnc3c2cnn3-c2cccc(C)c2)cc1	7.9*	-49	-52	-37	-3
Clc1ccsc1-c1csc(-c2cccnc2)n1	6	4	-30	-73	70*
CCc1ccc(Nc2nc(C)cc(C)n2)cc1	3	-85	-3	-108	49*
O=C1C(Cl)=C(NCCc2ccccc2)C(=O)N1CCc1ccccc1	7.9*	-14	-39	-25	?
COc1ccc(NC(=S)Nc2ccccc2)cc1	-2	-6	-6	-6	20
C[C@@H]1CN([C@H](C)CO)C(=O)c2cc(NC(=O)CCC(F)(F)F)ccc2O[C@@H](C)CCCCO[C@H]1CN(C)C(=O)NC1CCCCC1	/	/	/	/	5
Cc1c(CCOC(=O)C23CC4CC(CC(C4)C2)C3)sc[n+]1Cc1ccccc1	-3	-11	9	-20	-7
C[C@@H]1CN([C@@H](C)CO)S(=O)(=O)c2ccc(-c3cccc(F)c3)cc2O[C@H]1CN(C)S(=O)(=O)c1ccc(F)cc1	/	/	/	/	12
O=C(CSc1ccccn1)c1ccc2c(c1)OCO2	4	-90	-77	-94	51*
C[C@@H](NC(=O)C[C@H]1CC[C@@H](NC(=O)C2CCC2)[C@H](CO)O1)c1ccccc1	/	/	/	/	1
COC(=O)C[C@H]1C[C@H]2c3cc(NS(=O)(=O)c4ccc(OC)cc4)ccc3O[C@H]2[C@@H](CO)O1	/	/	/	/	3
Cc1ccc(S(=O)(=O)Nc2ccc3c(c2)C(=O)N([C@@H](C)CO)C[C@@H](C)[C@H](CN(C)S(=O)(=O)c2cn(C)cn2)OCCCC[C@@H](C)O3)cc1	/	/	/	/	-8
SMILES	SMARCA2 activ	Jurkat NFkB inh	Gli-Sufu antag	697 NFkB inh	esBAF inh
Cc1ccc(S(=O)(=O)N(C)C[C@H]2Oc3ccc(NC(=O)Nc4ccc(C(F)(F)F)cc4)cc3C(=O)N([C@H](C)CO)C[C@@H]2C)cc1	/	/	/	/	-3
CC(C)C(=O)Nc1nnc(NC(=S)Nc2ccccc2)s1	1	-33	-25	-59	76*
O=C(c1cccc(COc2cccc3ccccc23)c1)N1CCCC1	1	-17	-42	-115	74*
O=C(Nc1cccnc1)c1ccccc1Oc1ccccc1	0	-7	4	-22	-3
CCOc1ccc(-c2cc(C(=O)NC3CCCCC3)[nH]n2)c(C)c1	3	/	/	/	57*
CCCN(C)C[C@H]1Oc2cc(-c3ccncc3)ccc2S(=O)(=O)N([C@@H](C)CO)C[C@H]1C	/	/	/	/	1
